Most compounds without a hit are left out; they make up all but 9.2% or so of the library.
Rab9 promoter act = Rab9 promoter activation; Huh7 Rab9 promoter-luciferase reporter, luminescence, 24 h; Potency, µM (series often up to 9.22 µM), inactives show top-dose activation, negative = inhibition, hits mostly activators; hit rate 2.8% among 320,000; AID 485297; note: % of control where 0% means no effect; nearly all actives have a fitted effect of over 60% in size
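Steps: seed 1500 Huh7 Rab9-luc cells per well, rest 2 h at 37 °C; add compound in DMSO; incubate 24 h; add luciferase reagent, 10 min ambient; read luminescence.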
SMN2 splice enh = enhancers of SMN2 splice variant expression. Potency, µM (series often up to 46.1 µM), for inactives: top-dose activity change, positive = activation, usual class: activators. AID 1458. hit rate 2.8% among 210,000. HEK293 SMN2-luciferase splicing reporter, luminescence, 30-36 h; note: % of control where 0% means no effect; nearly all actives have a fitted effect of over 55% in size
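HEK293 cells carry an SMN2 minigene-luciferase reporter in which exon 7 inclusion puts luciferase in frame. Cells were seeded at 2000 cells/well, attached for 10-12 hours, then exposed to compounds for 30-36 hours at 37C before ONE-Glo luminescence.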
NPC1 prom act = activates the NPC1 promoter; Huh7 NPC1 promoter luciferase reporter, 24 h; Potency, µM (series often up to 9.22 µM), without a hit: at the top dose activation, usual class: activators; hit rate 2.4% among 320,000; note: % of control where 0% means no effect; nearly all actives have a fitted effect of over 60% in size
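Luminescence read-out of NPC1 promoter-driven luciferase in stably transfected Huh7 cells; compounds delivered in DMSO and left 24 h at 37C, 5% CO2, qHTS titration format.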
ELG1 repair inh = inhibitors of ELG1-dependent DNA repair in HEK293T cells. HEK293T ELG1-luciferase reporter, luminescence, 16 h; DNA damage induced by 5-fluorouridine. Potency, µM (series often up to 46.1 µM), for the others: at the top dose activity change, negative = inhibition, usual class: inhibitors. hit rate 2.3% among 330,000. AID 504467; note: % is set by controls: 0 for no effect and ±100 for the full control effect; nearly all actives have a fitted effect of over 55% in size
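Cells (2,000 per well) received 5-fluorouridine plus test compound or DMSO and were incubated 16 hr at 37 °C, 5% CO2. Luciferase activity was read by luminescence 30 min after ONE-Glo addition; signal suppression marked inhibition of damage-induced ELG1 function.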
ELG1 genotoxic = inducers of genotoxicity in HEK293T ELG1-luciferase cells; HEK293T ELG1-luciferase reporter, luminescence, 16 h; hit rate 1.3% among 330,000; Potency, µM (top dose mostly 46 µM), inactives show at the highest dose activity change, positive = activation, usual class: activators; AID 504466; note: % of control where 0% means no effect; nearly all actives have a fitted effect of over 60% in size
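Quantitative HTS format in 1536-well plates. HEK293T ELG1-luciferase reporter cells receive test compound and are incubated 16 hr at 37 °C, 5% CO2; ONE-Glo added, 30 min room temperature, then luminescence read.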
FLuc counter = firefly luciferase modulation, counter-screen for miR-21 project; P08659; purified FLuc, Km substrates, luminescence inhibition; Potency, µM (doses to about 57.5 µM), for the others: at the highest dose activity change, negative = inhibition, most hits filed as inhibitors; hit rate 6.9% among 360,000; AID 588342;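 note: plate controls were vehicle for no effect and reference inhibitor for full effect; nearly all actives have a fitted effect of over 55% in size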
Target sequence (P08659 whole entry, looked up): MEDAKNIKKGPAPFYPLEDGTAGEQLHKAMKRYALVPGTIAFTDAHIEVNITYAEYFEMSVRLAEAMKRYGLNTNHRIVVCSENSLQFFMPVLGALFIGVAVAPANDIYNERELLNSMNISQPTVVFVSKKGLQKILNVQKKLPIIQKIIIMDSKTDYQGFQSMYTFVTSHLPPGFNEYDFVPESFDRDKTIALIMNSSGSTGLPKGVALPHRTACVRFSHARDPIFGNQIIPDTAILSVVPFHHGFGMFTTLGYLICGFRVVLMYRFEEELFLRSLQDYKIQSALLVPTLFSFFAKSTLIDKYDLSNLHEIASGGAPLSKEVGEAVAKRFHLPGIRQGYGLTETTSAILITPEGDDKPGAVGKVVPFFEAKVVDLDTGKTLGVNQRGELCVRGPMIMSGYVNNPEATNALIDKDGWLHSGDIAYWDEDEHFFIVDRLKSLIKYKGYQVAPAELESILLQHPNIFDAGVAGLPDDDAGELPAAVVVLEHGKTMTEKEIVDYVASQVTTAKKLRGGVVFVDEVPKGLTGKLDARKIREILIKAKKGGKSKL
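Purified P. pyralis luciferase (10nM final) with 10uM D-luciferin and 10uM ATP (Km levels) in 50mM Tris acetate pH 7.5, 10mM Mg acetate, 0.01% Tween-20, 0.05% BSA; qHTS 6-point titration, ~60 µM downward; luminescence read.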
The depositor's hits bear a star; ? = inconclusive; . = not tested or not shown; [ ] = another dose, or the depositor's remark. Calls come from the whole dose curve; as a rule, active = well fitted curve in the direction sought with a large enough effect; inconclusive = small, poorly fitted or top-dose-only effect, or another doubt; inactive = no such curve, though single readings can be large; an effect the other way counts as inactive or inconclusive. Potency is the fitted concentration of half-maximal effect.

SMILES	Rab9 promoter act	SMN2 splice enh	NPC1 prom act	ELG1 repair inh	ELG1 genotoxic	FLuc counter
O=C(CC1N=C2c3ccccc3N=C(SCc3cccc(Cl)c3)N2C1=O)NCCc1ccccc1 (stereo not given)	.	.	.	.	.	-11%
COc1ccc(S(=O)(=O)N2CCOC2CNC(=O)C(=O)NCCc2ccc(OC)c(OC)c2)cc1C (stereo not given)	-1%	-40%	-2%	15µM*	-5%	0%
COc1ccc(-c2csc(NC(=O)c3cccc(N4C(=O)CCC4=O)c3)n2)cc1C	0%	.	1%	-1%	-6%	11µM*
COc1ccccc1CNCC(=O)Nc1cc(S(=O)(=O)N2CCOCC2)ccc1Cl	-6%	.	-3%	21µM*	-7%	-1%
O=C(Nc1nnc(SCC(=O)N2CCCCC2)s1)c1ccc(F)cc1F	18%	.	15%	?	12%	8.5µM*
CN(C)c1ccc(NC(=O)/C=C/c2ccccc2Cl)cc1	2.5µM*	20µM*	?	?	?	1.2µM*
Cn1c(=O)c2[nH]c(CS(=O)(=O)Cc3nc4c([nH]3)c(=O)n(C)c(=O)n4C)nc2n(C)c1=O	.	8%[9.22 µM]	.	.	.	.
Cc1csc2c(N3CCN(C(=O)Nc4ccccc4)CC3)ncnc12	-18%	.	-1%	?	-6%	?
CCC1CCCCN1C(=O)Cn1c(=O)oc2cc(S(=O)(=O)N3CCCCC3)ccc21 (stereo not given)	.	15%	.	.	.	-1%
COc1ccc(N2CCOCC2)c(NC(=O)c2ccc(Br)o2)c1	2%	.	-4%	16µM*	-26%	2%
COc1cc(CC(=O)OCC(=O)Nc2ccc(N(C)C)cc2)cc(OC)c1OC	.	.	.	0%	-1%	.
Cc1cc(=O)n2[nH]c(=O)c(N=Nc3ccccc3)c2[nH]1	-2%	-4%	-1%	-7%	9%	?
Cc1ccc(S(=O)(=O)c2cnc(SCC(=O)Nc3cccc(Cl)c3)nc2N)cc1C	.	15%	.	.	.	-1%
S=C(Nc1cccnc1)Nc1cccc2cnccc12	10%	-27%	-5%	-17%	-14%	?
O=c1c2ccccc2nc(/C=C/c2ccc([N+](=O)[O-])cc2)n1CCCO	-1%	-7%	-4%	18µM*	-6%	-1%
COc1ccc(-c2ccc(SCC(=O)Nc3nnc(C)s3)nn2)cc1	?	?	6%	?	8%	1.3µM*
CC1(C)N([O-])c2cc([N+](=O)[O-])ccc2[N+]1=O	-24%	.	0%	-18%	-1%	11µM*
COc1ccc(-c2nn3c(=O)cc(CN4CCN(S(=O)(=O)c5ccc(C)cc5)CC4)nc3s2)cc1	.	.	.	.	.	-5%
O=C1C(=O)c2ccc(-c3ccccc3)cc2-c2ccccc21	-38%	-99%	-42%	9.2µM*	-13%	3%
COc1cc(/C=N/NC(=O)CC2(C)OCCCO2)ccc1OCc1ccccc1	0%	29%	-1%	?	4%	?
COc1ccc(NC(=O)c2oc3ccccc3c2NC(=O)c2ccco2)cc1	-5%	-2%	-2%	10µM*	-9%	13µM*
CC(=O)c1sc(NC(=O)c2cccnc2Cl)nc1C	22%	.	11%	21%	7%	?
Cn1cccc1/C=C1\SC(=Nc2cccc(O)c2)NC1=O	?	.	12%	?	?	12µM*
Cc1cccc(-c2cc(C(=O)Nc3ccc4c(c3)OCCO4)c3ccccc3n2)c1	14%	-9%	-1%	?	-7%	6.7µM*
N/C(=N\OC(=O)Cc1ccc(-c2ccccc2)cc1)c1ccccn1	5%	-33%	18%	?	?	?
SMILES	Rab9 promoter act	SMN2 splice enh	NPC1 prom act	ELG1 repair inh	ELG1 genotoxic	FLuc counter
Cc1ccc(C(=O)N/N=C/C2=Cc3ccccc3OC2C)cc1 (stereo not given)	28%	?	22%	0%	1%	3µM*
CCOC(=O)Cc1c(C)nc2c(C#N)c[nH]n2c1=O	-2%	18%	-4%	2%	-1%	-3%
COc1cc(NC(=O)CSc2cc(=O)n(C)c3ccccc23)cc(OC)c1OC	.	-4%	.	.	.	-8%
CC1Cc2cc(S(=O)(=O)CCC(=O)Nc3ccc(OC(F)(F)F)cc3)ccc2N1C(=O)C1CC1 (stereo not given)	.	.	.	.	.	2%
Cc1nc(-c2ccc(NC(=O)C3CC3)cc2)cs1	2.8µM*	.	2.5µM*	?	21µM*	11µM*
CCOc1ccc(/C=C2\SC(=S)N(N3C(=O)C4CC4C3=O)C2=O)cc1 (stereo not given)	0%	5%	-2%	-1%	1%	?
O=C(NCC(=O)N1CCN(Cc2ccccc2)CC1)c1cc(Cl)cc([N+](=O)[O-])c1	.	.	.	?	0%	.
Cc1cc(NC(=O)c2ccc3c(c2)OCCO3)no1	0.45µM*	3.5µM*	?	?	0.65µM*	1.2µM*
CN1CCSc2ccc(C(=O)NCc3ccccc3F)cc21	?	.	29%	0%	-2%	?
S=C(Nc1ccccc1)Nc1ccc(Cl)cc1Cl	?	26%	3.2µM*	8%	21µM*	27µM*
O=C(NC12CC3CC(CC(C3)C1)C2)c1ccc(-c2ccccc2Cl)o1	2µM*	8%	1.1µM*	?	?	1.9µM*
COc1ccc(OCc2cc(C(=O)NC3CCOCC3)no2)c2ccccc12	4%	.	-4%	12%	0%	-5%
Cc1ccsc1C(=O)NNC(=O)C1CC=CCC1C(=O)O (stereo not given)	-2%	4%	-2%	?	6%	?
CC1=C(C(=O)OCc2ccccc2)C(c2ccc([N+](=O)[O-])cc2)NC(=O)N1 (stereo not given)	3%	.	3%	?	-5%	-1%
COc1ccc(-c2nnc(NC(=O)C3CCCO3)s2)cc1 (stereo not given)	4µM*	24%	2.5µM*	?	?	12µM*
O=C(/C=C/c1cccs1)c1ccc(NC(=O)c2cccc(Br)c2)cc1	18%	?	20%	?	2%	-13%
COc1cc(C(=O)NCCNc2nc3cc(C)ccc3cc2C#N)cc(OC)c1OC	-3%	.	-2%	?	-4%	0%
O=C(c1cncc(Br)c1)N1CCc2ccccc2C1	-2%	-15%	6%	5.8µM*	-18%	-1%
CCn1nc(C)c2c(-c3ccccc3)cc(=O)n(C(C)C(=O)NCCC(C)C)c21 (stereo not given)	.	.	.	.	.	-14%
CCCCc1ccc(NC(=O)c2ccc3c(c2)CCN3S(=O)(=O)c2ccccc2)cc1	.	-42%	.	.	.	1%
Cc1ccc(C(=O)Oc2ccc(N3C(=O)CCC3=O)c(C)c2)cc1	-14%	7%	-4%	8%	7%	2.7µM*
Cc1nnc(NC(=O)CSc2nnc3c(n2)[nH]c2ccc(Br)cc23)s1	0%	.	-1%	2%	3%	-5%
O=C1CCCc2nc3c(cc21)C(O)Oc1c-3ccc2ccccc12 (stereo not given)	1.1µM*	25%	3.2µM*	?	?	-11%
CN(C)c1ccc(NC(=O)c2cccc(N3C(=O)C4C5C=CC(C5)C4C3=O)c2)cc1 (stereo not given)	3.2µM*	-22%	1.8µM*	?	?	11µM*
COc1ccc(C(=O)NCC(=O)OCc2nc(N)nc(Nc3ccccc3C)n2)cc1	-1%	.	-2%	-3%	0%	-10%

Assay outcomes as filed in PubChem BioAssay.
